Measurements published in PubChem BioAssay AID904 (National Center for Advancing Translational Sciences (NCATS), 2007).
Screen size: about 55,000 compounds; about 530 (0.96%) were called active. Another 7% or so got no clear call; they are omitted. Only a selection was taken, and actives are over-represented in it overall. Unmarked numbers belong to inactive results. The call rests on the fitted dose curve; in most records, active means well fitted cell-killing curve with a large enough effect; inconclusive means small, poorly fitted or top-dose-only effect; inactive means no such curve, though single readings can be large or run the other way.

Test: qHTS Screen for Compounds that Selectively Target Cancer Cells with p53 Mutations: Cytotoxicity of p53 Null Cells at the Nonpermissive Temperature; further: nearly all actives have a fitted effect of over 50% in size;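 on activity, negative = cell killing: 0% = DMSO only and -100% = full killing by 100 µM tamoxifen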
Conditions: H1299 p53-null (neo) cells, 39C, ATPlite viability, 24 h; series mostly up to 46.1 µM; activity, negative = cell killing: at the top concentration
Source text: NIH Chemical Genomics Center [NCGC] NIH Molecular Libraries Screening Centers Network [MLSCN] MLSCN Grant: 1 X01 MH079844-01 Assay Submitter (PI): Dr. SUN, YI, University of Michigan NCGC Assay Overview: Synthetic Lethal Screen for Compounds to Kill Cancer Cells with p53 Mutation. Tumor suppressor gene p53 serves as a major cellular barrier against tumorigenesis. […] The goal of this screening is to identify small molecule probes that selectively kill cancer cells with mutations in p53. This screening was carried out using two lines of H1299 lung cancer cells. The H1299-p53 A138V line express a temperature sensitive p53 mutant (p53ts) in which the mutant p53 protein (A138V) is in the mutant confirmation when grown at 39C (the nonpermissive temperature) and in the wild type conformation when grown at 32C (the permissive temperature). A H1299-neo line (p53 null) grown at both 39C and 32C were used as counter-screens to filter out false positive associated with temperature shifting. The small molecular compounds that selectively target mutant p53-containing cancer cells were selected as candidate probes for further study. A cytotoxicity assay based on the measurement of ATP contents in cells was used in this screen. Concentration-responses of all the compounds in the library collection were determined in qHTS using the cell lines and temperature conditions as above.
NCGC Assay Protocol Summary: Both the H1299-p53A138V and H1299-neo cell lines were provided by Dr.Yi Sun, a PI at the University Michigan. The cells were maintained and cultured at 37C. The resuspended frozen cells were used to plate the cells in the 1536-well assay plates at a density of 600 cells per well in 5 ul medium. The assay plates with the cells were incubated at 37C for 16 to 30 hours before the experiments. The library compounds in DMSO solution were added to the cells in assay plates and incubated 24 hours at 39C (for mutant p53 conformation) or 32C (for normal p53 conformation as control). An ATP_lite assay kit (PerkinElmer) was used to determine the cell viability. Tomaxifen (100uM) was used as the positive control for cell killing. Data were normalized to the controls for basal activity (DMSO only) and 100% killing (100uM tamoxifen). AC50 values were determined from concentration-response data modeled with the standard Hill equation. P53 assay protocol: 1. Reagent; 5 uL H1299-p53A138V or H1299-neo cell cells/well 2. Time; overnight; 37C incubation 3. Compounds; 23 nL; 5.9 nM to 46 uM 4. Controls; 23 nL; Tamoxifen 100 uM 5. Time; 24 hr; 39C incubation 6. Reagent; 3 uL; ATP_Lite reagent 7. Time; 20 min; Room Temperature 8. Detection; Luminescence; Viewlux plate reader Keywords: p53, synthetic lethal, cancer, cell viability, cytotoxicity, H1299 cell line, luminescence, MLSMR, MLSCN, NIH Roadmap, qHTS, NCGC
Potency means the concentration at half of the fitted maximal effect.

SMILES	activity, negative = cell killing	Potency
Cc1ccc(-c2nc(S(=O)(=O)c3ccc(C)cc3)c(N3CCCCCC3)o2)cc1	3.17%	
CC(C)(C)c1ccc(C(=O)NCc2nnc(SCC(=O)N3CCCc4ccccc43)n2-c2ccccc2)cc1	-3.75%	
Cc1nn(Cc2ccc(Cl)cc2)c(Cl)c1/C=N/NC(=O)CNc1ccccc1F	34.8%	
C=Cc1ccc(Cn2c(C(=O)O)c(CNC3CCCC3)c3ccc(C)cc32)cc1	-17.8%	
CC(C)S(=O)(=O)c1oc(-c2ccc(F)cc2)nc1S(=O)(=O)c1ccc(F)cc1		12.6 µM (active)
O=C(O)c1ccc(CSc2nc3cccnc3n2Cc2cccc(F)c2)cc1		inactive
Cc1nn2c(=O)cc(COC(=O)c3ccccc3NC(=O)COc3ccccc3C)nc2s1	-5.99%	
Cc1nn(Cc2ccc(F)cc2)c(C)c1NC(=O)c1cc(CC(C)C)on1	2.53%	
CCC(=O)N1c2ccccc2CC1C(=O)N1CCN(c2ccccc2F)CC1 (stereo unspecified)	-6.5%	
COc1ccc(-c2nn(CC(=O)Nc3ccccc3F)c3c2cnc2ccc(F)cc23)cc1	-18%	
CCOC(=O)CSC1=Nc2ccccc2C2=NC(CCC(=O)NCc3ccc(F)cc3)C(=O)N12 (stereo unspecified)	-3.67%	
O=C(Cn1c(=O)nc(-c2ccccc2)c2cc(Cl)ccc21)NCc1ccc(Cl)cc1	-21.4%	
CCCn1c(SCC(=O)Nc2ccc(C)c(S(=O)(=O)N3CCOCC3)c2)n[nH]c1=O	11.9%	
Cc1cc[n+](-c2[nH]c(=O)sc2/C=N/NC(=O)c2ccccc2[O-])cc1C	21.4%	
CNc1ccc(NC(C)=O)cc1[N+](=O)[O-]	-11.3% [at 1.84 µM]	
Cc1nn(-c2ccccc2)c(Cl)c1/C=C/C(=O)c1ccc(O)cc1	23.1%	
Cc1cc(C)c(NC(=O)c2oc3ccccc3c2COc2ccccc2)c(C)c1	16.4%	
O=C(Nc1c2c(nc3ccccc13)CCCC2)c1ccccc1Br	12.7%	
O=C(CSc1oc(-c2ccc(F)cc2)nc1S(=O)(=O)c1ccc(Br)cc1)NC1CCCCC1	-7.12%	
Cc1ccc(NS(=O)(=O)c2ccc3c(c2)CC(=O)N3)cc1Cl	-10.8%	
COc1cc(CNC(=O)c2cc3n(n2)CCCN(Cc2cccc(F)c2)C3=O)cc(OC)c1OC	-11.9%	

SMILES	activity, negative = cell killing	Potency
CC(=O)c1sc(N2C(=O)c3oc4ccccc4c(=O)c3C2c2ccc(C)cc2)nc1C (stereo unspecified)	-20.5%	
Cc1ccccc1CNC(=O)C(=O)NCC(c1cccs1)S(=O)(=O)c1cccs1 (stereo unspecified)	35.3%	
Cc1ccc(-c2cc(N)on2)cc1	9.86% [at 1.84 µM]	
COc1ccccc1Nc1c2c(nc3ccc(NC(=O)/C=C/c4cc(OC)c(OC)c(OC)c4)cc13)CCCC2		10 µM (active)
COc1ccc(S(=O)(=O)NCC(c2ccco2)N2CCOCC2)cc1 (stereo unspecified)	5.2%	
CC(=O)c1ccc(NC(=O)c2nc3nc(C)cc(C(F)F)n3n2)cc1	11.3%	
Cc1ccc(-c2nnc(Nc3ccc(OCC(N)=O)cc3)c3ccccc23)cc1S(=O)(=O)NCC1CCCO1 (stereo unspecified)		12.6 µM (active)
COC(=O)c1nc2ccccc2s1	6.87%	
COc1ccc2oc(=O)c(-c3cn4c(n3)sc3cc(OC)ccc34)cc2c1	-0.0282%	
COc1ccc(OCC(=O)Nc2cccc(C(=O)OCc3cc(=O)n4nc(C)sc4n3)c2)cc1	-1.29%	
COC(=O)c1ccccc1NC(=O)Cn1c(=O)n(-c2cccc(C(F)(F)F)c2)c(=O)c2c(C)c(C)sc21	-6.26%	
CCCC(=O)Nc1cc(C(=O)NCc2ccc(OC)cc2)ccc1S(=O)(=O)c1ccc(Cl)cc1	0.688%	
CCOCN(C(=O)Cn1c(C(C)O)nc2ccccc21)c1c(C)cccc1CC (stereo unspecified)	21.6%	
Cc1ccc(N(CC(=O)NCC(C)c2ccccc2)S(=O)(=O)N(C)C)cc1 (stereo unspecified)	9.74%	
CCOc1ccc(N(Cc2ccccc2)C(=O)c2nc(S(C)(=O)=O)ncc2Cl)cc1		10 µM (active)
CCN(C(=O)Cn1c(=O)nc(-c2ccccc2)c2cc(Cl)ccc21)c1cccc(C)c1		12.6 µM (active)
CCc1ccc(CNC(=O)C2CCN(c3nn4cc(-c5ccc(F)cc5)nc4s3)CC2)cc1	-5.73%	
COCCn1c(SCC(=O)c2cc(C)ccc2C)nc2cc(C(=O)NC3CCCC3)ccc2c1=O	10.6%	
COc1ccc(Nc2cc(C(=O)NCCCN(C)c3ccccc3)c3ccccc3n2)c(OC)c1	31.5%	
COc1cccc(CNC(=O)Cn2c(=O)c3cccn3c3ccc(F)cc32)c1OC	10.8%	
O=C(Cc1cccs1)Nc1nnc(SCc2ccc(F)cc2)s1	5.89%	

SMILES	activity, negative = cell killing	Potency
Cc1ccc(OCC(=O)OCc2cc(=O)n3nc(C4CC4)sc3n2)cc1	-8.09%	
Cc1ccccc1CSc1nc2c([nH]c3ccccc32)c(=O)n1C	12.6%	
O=C(Nc1cc(C(F)(F)F)ccc1Cl)C(=O)N1CCCCC1	-3.07% [at 1.84 µM]	
CSc1nc(Nc2ccc(F)cc2)cc(-c2ccccc2)n1		15.8 µM (active)
CCCCOc1ccc(Cn2c(=O)oc3ccc(C)cc32)cc1OC	-20.1%	
O=C(ON=C1CCN(S(=O)(=O)c2ccccc2)CC1)c1ccc(Cl)cc1	19.7%	
COc1cc(Nc2nc(-c3ccc(OC)c(OC)c3)nc3ccccc23)cc(OC)c1		14.1 µM (active)
COc1ccc2cc(-c3nc(Cl)c4c5c(sc4n3)CC(C)CC5)c(=O)oc2c1 (stereo unspecified)	-14.6%	
CCOc1ccc(S(=O)(=O)N/N=C(\C)c2ccc(Cl)c(Cl)c2Cl)cc1	13.3%	
Cc1ccc(NC(=O)C2CCN(S(=O)(=O)c3cc(-c4noc(C)n4)ccc3C)CC2)c(C)c1	16.7%	
Cc1[nH]c2ccccc2c1/C=N/NC(=O)CNC(=O)c1ccc2c(c1)OCO2	2.07% [at 1.84 µM]	
Cc1ccn2c(Nc3ccc4c(c3)OCCO4)c(-c3ccc(C)s3)nc2c1		10 µM (active)
Cc1ccc(OCCSc2nc(-c3cccs3)nc3cc(=O)[nH]n23)cc1Cl	10.9%	
Cc1ccc(Cl)cc1NC(=O)CSc1nccn1C	28.3%	
Cc1ccc(CSc2nc3cccnc3n2Cc2ccc(C(=O)NC3CC3)cc2)cc1		3.16 µM (active)
O=C(Cc1ccc(Cl)cc1)NCC(c1cccs1)S(=O)(=O)c1ccc(Cl)cc1 (stereo unspecified)	18.8%	
O=C(COc1nc2ccccc2nc1N1CCOCC1)NCC(F)(F)F	-2.52%	
CCOc1ccc(C(=O)/C=C/c2cn(CC(O)CN3CCCCCC3)c3ccccc23)cc1 (stereo unspecified)		12.6 µM (active)
O=C(CC(NCc1cccnc1)C(=O)O)Nc1ccc(O)cc1 (stereo unspecified)	2.24%	
